The results in this text go back to PubChem BioAssay AID2606 (The Scripps Research Institute Molecular Screening Center, 2010).

Among all 320,000 compounds or so, about 160 (0.05%) were called active. The entries come from a sample that favours actives as a whole. Values without a mark were called inactive. No stated cut-off is given here; in the data, active means inhibition above about 38%; inactive means the rest.

The target in this test is Serine protease Rv3671c (Mycobacterium tuberculosis (strain ATCC 25618 / H37Rv)) (UniProt P9WHR9). The test can be described thus: Rv3671c serine protease inhibitors, primary screen, biochemical, fluorescence polarization, M. tuberculosis H37Rv (AID 2606).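 Further: extracellular domain of Rv3671c used as enzyme; 0% = enzyme with DMSO and 100% = no enzyme.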 As to conditions: at 5.96 µM; stronger effect = higher value.
Sequence of Serine protease Rv3671c (Mycobacterium tuberculosis (strain ATCC 25618 / H37Rv)) (P9WHR9 whole entry, looked up, the tested form may be a part): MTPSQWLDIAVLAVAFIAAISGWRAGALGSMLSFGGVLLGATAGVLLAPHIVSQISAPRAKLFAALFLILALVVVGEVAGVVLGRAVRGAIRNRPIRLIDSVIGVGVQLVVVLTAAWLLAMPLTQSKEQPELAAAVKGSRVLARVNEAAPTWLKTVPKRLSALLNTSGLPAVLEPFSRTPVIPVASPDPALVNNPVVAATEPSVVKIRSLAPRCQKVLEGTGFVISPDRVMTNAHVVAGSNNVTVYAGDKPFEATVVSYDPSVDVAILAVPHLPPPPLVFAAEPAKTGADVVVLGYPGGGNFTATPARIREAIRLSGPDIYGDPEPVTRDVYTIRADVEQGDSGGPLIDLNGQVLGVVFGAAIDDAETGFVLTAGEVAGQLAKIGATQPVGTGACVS
`COc1ccc(NC(=O)C(C)SCc2ccccc2)cc1` (stereo not given): the inhibition was 0.17%.
Under `Cc1cc(F)ccc1S(=O)(=O)Nc1ncnc2scc(-c3ccc(F)cc3)c12` stands -10.2%; under `C[C@@H](C(=O)Nc1ccc2ccccc2c1)[C@@H]1C[C@@]1(C)[C@@H](NC(=O)c1cccnc1)c1ccccc1`, -17.9%; under `COC(=O)COc1cccc2c(=O)n(CC(=O)NCc3ccccc3)ccc12`, -8.57%.
`CNC(=O)/C(C#N)=C/c1c(F)cccc1Cl`: the inhibition was -0.68%.
For the compound `CC(=O)c1ccc(N2CCN(C(=O)CCNC(=O)Cn3ccc4ccccc4c3=O)CC2)cc1`, the inhibition is -8.01%.
The result for `Cc1cc(C(=O)OC(C)C(=O)NC2CCCCC2C)c(C)o1` (stereo not given) reads -0.91%; that for `CCN(CC)CCCN=C(N)N`, 1.64%; that for `C[C@@H](NC(=O)c1nc[nH]c1C(=O)N1CCN(C(=O)OC(C)(C)C)CC1)c1ccccc1`, -6.88%.
For `CCOc1ccc(/C=C(/NC(=O)c2ccccc2)C(=O)NCCC(=O)O)cc1`, the inhibition is -7.39%.
Consider `O=S1(=O)CC(NCc2ccccc2)C(Nc2ccc(Cl)cc2)C1` (stereo not given), for which the inhibition is -2.48%.
With `COc1ccccc1OCCNCC(O)COc1cccc2[nH]c3ccccc3c12` (stereo not given), the inhibition is -3.15%.
Under `O=C1NC[C@@H](Cc2ccc(O)cc2)N(CCc2cccc(F)c2)C1=O` stands 5.74%; under `CC1CCC(CN2CCN=C2N(C)C)CC1` (stereo not given), -3.89%.
Under `COc1ccccc1Nc1nnc(SC(C)C(=O)NC2CC2)s1` (stereo not given) stands 6.85%; under `CC(=O)OCCOCn1cnn2c(=O)c(Br)c(C)nc12`, 9.74%; under `CCN(CC)c1ccc(C2C3CCCCC3(O)CCN2CC(=O)Nc2ccccc2)cc1` (stereo not given), 5.48%.
The result for `Cc1ccccc1CSc1nnc(CCCCCNC(=O)OC(C)(C)C)o1` reads -2.88%; that for `O=C(c1ccccc1F)N1CCN(S(=O)(=O)c2ccc(Br)cc2)CC1`, -4.63%; that for `COc1cccc(CNC(=O)Cn2c(=O)oc3cc(S(=O)(=O)N4CCCCC4)ccc32)c1`, -26.5%.
For the compound `C=CC(COCc1ccccc1)N(CC(=O)OC)S(=O)(=O)c1cc(Br)ccc1OC` (stereo not given), the inhibition is 0.38%.
For `COc1cccc(C2SCC(=O)N2c2cccc(C)c2)c1OC` (stereo not given), the inhibition is 0.16%.
The result for `COc1cc([N+](=O)[O-])cc([N+](=O)[O-])c1NC(=O)N1CCOCC1` reads 0.53%; that for `COP1(=O)C[C@@H](O)[C@@H](O)[C@@H](COCc2ccccc2)O1` (stereo not given in full), -2.74%; that for `O=C(Nc1nnc(Cc2ccc(Cl)cc2)s1)c1ccncc1`, 7.51%.
